Most compounds without a hit are left out; they make up all but 19% or so of the library.
ELG1 DNA repair = inhibitors of ELG1-dependent DNA repair in HEK293T cells; HEK293T ELG1-luciferase reporter, luminescence, 16 h; DNA damage induced by 5-fluorouridine; Potency, µM (top dose mostly 46.1 µM), inactives show at the top dose activity change, negative = inhibition, usual class: inhibitors; 330,000 compounds, 2.3% hits; AID 504467; also: potency is read from the fitted curve at half-maximal effect; nearly all actives have a fitted effect of over 55% in size
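DMSO vehicle served as the neutral condition. Each well held 2,000 cells given 5-fluorouridine plus compound; after 16 hr at 37 °C/5% CO2, ONE-Glo was added and luciferase measured 30 min later.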
DT40 TDP1 CPT = DT40-hTDP1 cell growth loss with CPT; chicken DT40 Tdp1-/-;hTDP1 cells + 20 nM CPT, ATP luminescence, 48 h; Potency, µM (doses to about 46.2 µM), for the others: at the highest dose activity change, negative = growth inhibition, actives largely listed as inhibitors; 420,000 compounds, 12% hits; also: potency is read from the fitted curve at half-maximal effect; nearly all actives have a fitted effect of over 55% in size
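Chicken DT40 Tdp1-/- cells stably complemented with human TDP1 were seeded at 400 cells/well in medium containing 20 nM camptothecin, exposed to pin-transferred compounds, and grown at 37 °C for at least 48 hr. Viability was read as ATP luminescence.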
HT1080NT lethal = kills 2HG-producing HT-1080-NT fibrosarcoma cells; HT-1080-NT fibrosarcoma viability, CellTiter-Glo ATP luminescence, 48 h; Potency, µM (highest dose often 46.1 µM), inactives show at the top dose activity, negative = less viability, usual class: cytotoxic; 360,000 compounds, 1.6% hits; AID 686970;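 also: NT is the 2HG producing partner of a matched IDH1 knockdown line; potency is read from the fitted curve at half-maximal effect; 0% = DMSO-treated cells and -100% = media-only wells without cells; nearly all actives have a fitted effect of over 55% in size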
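Viability by CellTiter-Glo luminescence after 48 h compound exposure at 37C of HT-1080-NT cells (750/well, RPMI, 5% FBS). % activity scaled between DMSO wells and medium-only wells, then curve-fitted and categorized by curve class.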
HT1080 IDH1KD tx = HT-1080 IDH1 knockdown cell toxicity (counter line); HT-1080 IDH1 knockdown viability, ATP luminescence, 48 h; Potency, µM (series often up to 46.1 µM), for the others: top-dose activity, negative = toxicity, hits mostly cytotoxic; 360,000 compounds, 2% hits;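 also: potency is read from the fitted curve at half-maximal effect; 0% = DMSO wells and -100% = cell-free medium wells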
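Knockdown cells (IDH1KD HT-1080) received compounds 2 h after plating at 750 cells/well and were kept 48 h at 37 °C in 5% FBS RPMI. A CellTiter-Glo luminescence read gave % activity for curve fitting.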
TDP1 cell noCPT = qHTS for Inhibitors of human tyrosyl-DNA phosphodiesterase 1 (TDP1): qHTS in cells in absence of CPT. AID 686978, 2013. Potency, µM (titrated, usually from 46.2 µM), for inactives: at the highest dose activity change, negative = growth inhibition, hits mostly inhibitors. DT40 Tdp1-/- hTDP1 cells, no CPT, ATP luminescence, 48 h. 420,000 compounds, 15% hits; also: potency is read from the fitted curve at half-maximal effect; nearly all actives have a fitted effect of over 55% in size
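No-CPT arm: Tdp1-/-;hTDP1 DT40 cells (400/well) plus compounds, incubated ≥48 hr at 37 °C. Readout CellTiter-Glo luminescence.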
IL-1B inflam inh = inhibitors of inflammasome signaling (IL-1 beta secretion); THP-1 LPS/ATP IL-1B secretion, AlphaLISA, 16 h; hits give low values; activity change, % at 57.5 µM; 360,000 compounds, 4.7% hits; in the data active = activity change below about -50%; inconclusive = mostly about -30% to -49%
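THP-1 cells pretreated 1 hr with compounds (up to 57.5 uM final), then stimulated with LPS (250 ng/mL final) plus ATP (1.25 mM final); secreted IL-1B measured by AlphaLISA after 16 hr, decreased signal indicating inhibition.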
Active calls of the source: *; i = inactive; ? = inconclusive; . = no result given; [ ] = remark or other dose. Unless noted, calls follow the shape of the dose curve; as a rule, active = well fitted curve in the direction sought with a large enough effect; inconclusive = small, poorly fitted or top-dose-only effect, or another doubt; inactive = no such curve, though single readings can be large; an effect the other way counts as inactive or inconclusive. Unless noted, % is scaled to controls: 0 for no effect and ±100 for the full control effect.

SMILES	ELG1 DNA repair	DT40 TDP1 CPT	HT1080NT lethal	HT1080 IDH1KD tx	TDP1 cell noCPT	IL-1B inflam inh
CCOc1cc(/C=C2/SC(=S)N(CC3CCCO3)C2=O)ccc1O (stereo not given)	-16.5%	?	2.4%	-0.8%	23.1µM*	-6.8
CCOc1ccc2nc(NC(=O)C34CC5CC(CC(NC(C)=O)(C5)C3)C4)sc2c1	9.0%	?	-0.5%	-11.7%	?	i
Cc1ccc(C)c(Cn2c3ccccc3c3cnn(CC(=O)NCc4ccccc4)c(=O)c32)c1	.	23.1µM*	.	.	20.6µM*	.
Cc1ccc(C)[n+](CC(=O)c2ccc(-c3ccccc3)cc2)c1	7.3µM*	2.59µM*	-7.6%	-3.8%	1.84µM*	-13.0
Cc1ccc(Cl)cc1NC(=S)N/N=C/c1cccc2ccccc12	?	2.91µM*	3.66µM*	2.59µM*	4.61µM*	47.3
Nc1nc(N2CCCCC2)nc2ccccc12	1.8%	-6.6%	-1.5%	-5.0%	-27.9%	4.2
Cc1ccc(NS(=O)(=O)c2ccc3c(c2)C(C(C)C)C(=O)N3)cc1C (stereo not given)	.	?	.	.	29.1µM*	.
CN1CCc2c(sc(NC(=O)CSc3ccc(F)cc3)c2-c2nc3ccccc3s2)C1	.	?	.	.	16.4µM*	.
O=S1(=O)CCC(NC(=S)SCCOc2ccccc2)C1 (stereo not given)	-7.0%	8.2µM*	-24.2%	-15.8%	10.3µM*	?
Cn1c(=O)n(CCc2ccccc2)c(=O)c2c1nc1n2CCN1c1ccc(Cl)cc1	.	-7.3%	.	.	-13.1%	.
CCc1nnc(N/N=C/c2ccccc2Cl)n1N	17.6%	-3.3%	?	15.8µM*	-12.3%	5.9
COc1ccccc1OCCCSc1nc(-c2ccc(C(C)(C)C)cc2)nc2cc(=O)[nH]n12	.	-100.5%	.	.	?	.
O=C1c2cccc3cccc(c23)C(=O)N1CC1CCN(S(=O)(=O)c2ccccc2)CC1	.	27.6%	15.7%	-0.9%	1.8%	30.7
OCc1ccccc1O	.	12.7%	.	.	-4.8%	.
O=C(COC(=O)c1ccc(F)c(S(=O)(=O)N2CCOCC2)c1)NCc1ccccc1	-5.9%	10.1%	-5.8%	-0.1%	8.0%	17.8
CCS(=O)(=O)N1CCc2cc(C(=O)Nc3cc(Cl)ccc3C)ccc21	.	29.1µM*	.	.	23.1µM*	.
CCn1c(=O)c(C(=O)NCCc2ccc(OC)c(OC)c2)c(O)c2ccccc21	9.5%	16.4µM*	-6.5%	0.0%	20.6µM*	11.0
COc1ccccc1-c1oc2ccccc2c1-c1ccc2c(c1)OCO2	?	?	?	5.9%	?	20.6
Cc1cccc(C(=O)NC(=S)N2CCN(C)CC2)c1	1.2%	?	12.6µM*	10µM*	?	2.2
CC(=O)c1ccc(NC(=O)c2nn(C)c3c2COc2ccccc2-3)cc1	.	14.6µM*	.	.	?	.
O=C(COC(=O)CNC(=O)c1ccccc1)NC12CC3CC(CC(C3)C1)C2	.	-26.6%	-2.6%	-3.2%	-27.4%	-6.6
CCOC(=O)c1c(C)nc2sc(C(N)=O)c(N)c2c1-c1ccc(OC)cc1	13µM*	?	-2.1%	-27.7%	20.6µM*	-2.6
CCCC(=O)NCC(c1cccs1)S(=O)(=O)c1ccc(Cl)cc1 (stereo not given)	16.8%	?	-5.3%	5.5%	-20.6%	18.9
CCOc1ccc(S(=O)(=O)NCc2ccc3c(c2)CCN3C(=O)c2ccc(C)cc2)cc1	.	13µM*	.	.	9.2µM*	.
CS(=O)(=O)N1CCN(c2ccc([N+](=O)[O-])c(NCc3ccc(Cl)cc3)c2)CC1	?	25.9µM*	?	?	18.4µM*	11.7
SMILES	ELG1 DNA repair	DT40 TDP1 CPT	HT1080NT lethal	HT1080 IDH1KD tx	TDP1 cell noCPT	IL-1B inflam inh
COc1ccc(NC(=O)CCc2nnc3n(Cc4ccccc4Cl)c(=O)c4ccccc4n23)cc1	.	3.26µM*	.	.	3.26µM*	.
CC(=O)Nc1cnc(-c2ccc3c(c2)OCO3)cn1	.	15.9%	16.3%	2.0%	-7.9%	-4.3
O=c1nc2ccccc2c2n1C[C@H](CN1CCN(c3ccccc3)CC1)N2	.	6.1%	.	.	4.3%	.
CCOC(=O)N1CCC(NC(=O)c2cc(C(=O)NC3CCN(Cc4ccccc4)CC3)ccc2CO)CC1	15.2%	1.84µM*	-2.8%	1.2%	-24.2%	-8.0
COC(=O)N/N=C/c1cc(Br)ccc1O	8.1%	-0.6%	1.9%	5.3%	-14.1%	-16.2
Cc1ccc(S(=O)(=O)Nc2ccc3[nH]c(=O)sc3c2)cc1C	.	?	.	.	16.4µM*	.
COc1cc(NC(=O)c2cccc(Cl)c2Cl)ccc1NC(=O)c1cc2ccccc2o1	.	5.17µM*	.	.	2.59µM*	.
Cc1ccc(CNC(=O)c2sc3nc(C)cc(C)c3c2-n2cccc2)cc1	.	-24.5%	.	.	?	.
CC(=O)c1ccc(NC(=O)CN2C(=O)/C(=C/C(C)=C/c3ccccc3)SC2=S)cc1	5.8%	-16.5%	2.8%	0.9%	?	4.6
CCCN(CCC)S(=O)(=O)c1ccc(C(=O)N2CCn3c4c(c5cc(C)ccc53)CCCC42)cc1 (stereo not given)	.	16.4µM*	.	.	?	.
C#Cc1ccc(C(=O)Nc2ccc(N3CCC(C)CC3)c(C(N)=O)c2)cc1	-16.4%	?	3.3%	-3.8%	?	-16.8
Cc1nn(-c2ccc(F)cc2)c(Cl)c1/C=N/NC(=O)c1ccc(O)cc1	-5.8%	0.6%	-12.3%	-6.9%	-28.2%	6.4
Nc1nc(CCl)nc(Nc2ccc3ccccc3c2)n1	2.3%	11.6µM*	2.06µM*	8.2µM*	14.6µM*	-98.9*
COc1ccc(NC(=O)CSc2nnc(-c3cccs3)n2N)c(OC)c1	-2.3%	3.6%	10.2%	3.0%	1.4%	-8.1
CN1CCN(S(=O)(=O)c2cccc(C(=O)Oc3ccc(Br)cc3F)c2)CC1	?	12.5%	24.8%	5.6%	16.8%	14.3
COCCNC(=O)C(=O)Nc1ccc2c(c1)N(S(=O)(=O)c1cccs1)CCC2	-1.1%	1.84µM*	?	6.51µM*	1.46µM*	22.5
CC(C)c1ccc(Nc2c(-c3ccccn3)nc3ccccn23)cc1	.	9.2µM*	.	.	2.06µM*	.
O=S(=O)(Nc1ccc(S(=O)(=O)N2CCCC2)cc1)c1ccc(F)cc1F	3.6%	3.2%	-3.9%	-13.1%	-3.0%	-16.4

Screening data from PubChem.
